A selection: hits, their analogues and other compounds. The true share with any hit is near 8.3%.
RORg inh – qHTS for inhibitors of ROR gamma transcriptional activity | Potency, µM (highest dose often 53.6 µM), for the others: top-dose activity change, negative = inhibition, hits mostly inhibitors | hit rate 5.4% among 310,000 | Drosophila S2 Gal4-RORgamma UAS-luciferase reporter, 20 h; also: potency is read from the fitted curve at half-maximal effect; % is scaled to controls: 0 for no effect and ±100 for the full control effect; nearly all actives have a fitted effect of over 60% in size
Target sequence (P51450 whole entry, looked up, the tested form may be a part): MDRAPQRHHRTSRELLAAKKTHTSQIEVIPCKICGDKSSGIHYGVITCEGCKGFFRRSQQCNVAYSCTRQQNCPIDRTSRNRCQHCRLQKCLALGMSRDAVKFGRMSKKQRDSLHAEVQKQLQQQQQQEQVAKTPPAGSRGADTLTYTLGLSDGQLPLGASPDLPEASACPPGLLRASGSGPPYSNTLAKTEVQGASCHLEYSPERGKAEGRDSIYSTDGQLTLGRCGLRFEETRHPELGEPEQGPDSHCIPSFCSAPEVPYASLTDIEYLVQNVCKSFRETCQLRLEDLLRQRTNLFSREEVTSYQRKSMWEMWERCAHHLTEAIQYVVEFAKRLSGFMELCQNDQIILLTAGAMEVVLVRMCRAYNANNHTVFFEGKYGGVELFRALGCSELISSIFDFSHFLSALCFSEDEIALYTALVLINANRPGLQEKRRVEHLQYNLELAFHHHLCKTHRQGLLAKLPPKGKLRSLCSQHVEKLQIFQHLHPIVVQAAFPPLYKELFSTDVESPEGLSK
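A Gal4/UAS one-hybrid system in insect cells: metallothionein-promoter Gal4–ROR gamma fusion plus Photinus luciferase reporter. Copper sulfate 700 uM final, 20 hr ambient incubation, luminescent detection after 10 min with reagent.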
SW480 rerep – A quantitative high throughput screen for small molecules that induce DNA re-replication in SW480 colon adenocarcinoma cells; Potency, µM (doses to about 46.1 µM), for the others: at the highest dose re-replication activation, hits mostly activators; SW480 DNA re-replication, Hoechst DNA content imaging, 48 h; hit rate 1.8% among 340,000; also: potency is read from the fitted curve at half-maximal effect; % of control where 0% means no effect; nearly all actives have a fitted effect of over 55% in size
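Quantitative HTS format with DMSO vehicle controls; 48 hr drug incubation at 37 C, then 40 min Hoechst staining and scanning imager measurement at 405 nm excitation.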
Gal4-VP16 FLuc – VP16 counterscreen qHTS for inhibitors of ROR gamma transcriptional activity. Drosophila S2 Gal4-VP16 UAS-luciferase, luminescence, 20 h. Potency, µM (highest dose often 53.6 µM), without a hit: at the top dose activity, negative = inhibition, most hits filed as inhibitors. hit rate 3.5% among 310,000. AID 2546, 2010;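 also: Gal4-VP16 expression switched on by copper sulfate through the metallothionein promoter; potency is read from the fitted curve at half-maximal effect; % is scaled to controls: 0 for no effect and ±100 for the full control effect; nearly all actives have a fitted effect of over 50% in size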
Giardia kill – Small Molecules that selectively kill Giardia lamblia: qHTS. AID 540267, 2011. hit rate 0.15% among 340,000. activity change, % at 7.66 µM, hits read low. Giardia lamblia trophozoite viability; in the data active = activity change below about -80%; inconclusive = between about -30% and that limit;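 also: parasites exposed to compound for two days anaerobically before the ATP read; % is scaled to controls: 0 for no effect and ±100 for the full control effect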
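Luminescence from cellular ATP indicates surviving trophozoites (100 cells/well) following 48 hrs anaerobic compound treatment at 37 deg C; signal develops 15-30 min at room temperature.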
MCF10A rereplic – A quantitative high throughput screen for small molecules that induce DNA re-replication in MCF 10a normal breast cells; Potency, µM (top dose mostly 46.1 µM), inactives show at the top dose activity, positive = re-replication, actives largely listed as activators; hit rate 2.9% among 350,000; MCF 10A DNA re-replication, Hoechst nuclear intensity, 48 h; also: potency is read from the fitted curve at half-maximal effect; % of control where 0% means no effect; nearly all actives have a fitted effect of over 50% in size
Chronic BCR inh – qHTS Assay to Find Inhibitors of Chronic Active B-Cell Receptor Signaling; ABC-DLBCL IkBa-CBG/CBR reporter, luminescence ratio, 4 h; Potency, µM (top dose mostly 46.1 µM), inactives show top-dose activity change, negative = inhibition, actives largely listed as inhibitors; hit rate 0.05% among 340,000; AID 493014, 2011; active = well fitted inhibition curve with a large enough effect in the signal ratio, with a control signal flat, not every such curve was filed as active; inconclusive = small, poorly fitted or top-dose-only effect, or effect the other way, or a change in a side signal; the % refers to the signal ratio;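 also: potency is read from the fitted curve at half-maximal effect; plate controls were basal doxycycline-induced cells for no effect and cells given 10 µM MG132 for full effect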
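Doxycycline induced both beetle luciferases in TMD8 lymphoma cells; IKK-driven degradation limits the IkappaBalpha-fused green signal, while red luminescence normalises for cell number and nonspecific effects. Compounds tested up to 46 uM, 4 hrs.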
Numbers without * were called inactive; ? = inconclusive; . = no result shown; [ ] = another dose, or the depositor's remark. Unless noted, calls follow the shape of the dose curve; as a rule, active = well fitted curve in the direction sought with a large enough effect; inconclusive = small, poorly fitted or top-dose-only effect, or another doubt; inactive = no such curve, though single readings can be large; an effect the other way counts as inactive or inconclusive.

SMILES	RORg inh	SW480 rerep	Gal4-VP16 FLuc	Giardia kill	MCF10A rereplic	Chronic BCR inh
Cc1[nH]n(-c2nc(-c3ccccc3F)cc(=O)[nH]2)c(=O)c1CCO	10µM*	-17.8%	-1.5%	?	-3.0%	7.1%
COc1ccc(CNc2ncnc3nc[nH]c23)cc1	.	.	.	-14.9	.	.
CS(=O)(=O)c1nc(S(=O)(=O)c2ccc(Cl)cc2)c(NCCN2CCOCC2)s1	2.7%	1.4%	1.3%	7.6	2.6%	-6.5%
CCOc1nc(NCCC2=CCCCC2)nc(N2CCOCC2)n1	-17.8%	23.1µM*	-3.6%[0.365 µM]	32.9	20.6µM*	0.2%
Cc1n[nH]c(=S)n1/N=C/c1ccc(-c2ccc(Cl)cc2)o1	.	-15.1%	.	1.1	?	.
O=C(COc1ccc(-n2cnnn2)cc1)Nc1cc(Cl)cc(Cl)c1	.	9.5%	.	-8.6	12.1%	10.9%
C=CCN(CC=C)S(=O)(=O)c1ccc(NC(=S)NC(=O)c2ccc(-c3ccccc3)cc2)cc1	1.41µM*	6.0%	2.51µM*	-17.4	11.5%	0.0%
O=C(OC(C(=O)c1c[nH]c2ccccc12)c1ccccc1)c1cnccn1 (centres undefined)	0.4%	-9.6%	-11.3%	16.1	-27.3%	-1.0%
O=C(CSc1nnnn1-c1ccc(Cl)cc1)Nc1cccnc1Cl	?	-3.6%	?	5.7	3.7%	-3.4%
Cc1ccc(CSc2nccc(-c3c(C)nc4ccccn34)n2)cc1	?	?	-23.5%	-27.5	3.66µM*	-7.5%
Nc1c(C(=O)Nc2nccs2)sc2nc(-c3cccs3)cc(C(F)(F)F)c12	?	?	10µM*	5.4	?	?
COc1cc(N=c2c([N+](=O)[O-])nn(-c3ccc4c(c3)OCCO4)n2O)cc(OC)c1	14.7%	?	-17.7%	?	20.6µM*	?
CC(C)C(=O)N1CCN(CCN2C(=O)c3cccc4cccc(c34)C2=O)CC1	-5.3%	4.3%	4.2%	-17.9	-0.6%	?
O=C(Cc1ccccc1)NC(=S)Nc1cc(C(F)(F)F)ccc1Cl	1.58µM*	13.7%	-20.6%	-2.5	22.8%	14.4%
COc1ccc(/C=C/C(=O)c2ccc(O)cc2)cc1	2.51µM*	?	7.08µM*	?	?	?
CCOc1ccccc1N1CCN(C(=O)C2c3ccccc3Oc3ccccc32)CC1	24.9%	16.4µM*	-6.5%	4.0	6.51µM*	-13.8%
Cc1cc(-c2nc3ncccc3o2)ccc1NC(=O)c1ccc([N+](=O)[O-])o1	.	-13.1%	.	-7.2	?	.
CCOc1ccc(N(CC(=O)NCCc2ccc(Cl)cc2)S(=O)(=O)c2c(C)[nH]c(=O)[nH]c2=O)cc1	1.7%	-3.5%	8.8%	18.1	-0.6%	17.2%
CC(C)n1cc(/C=N\NC(=O)c2cc3c(ccc4ccccc43)o2)c2ccccc21	?	1.1%	-24.6%	8.8	?	3.9%
CN(C)S(=O)(=O)c1ccc(C(=O)Nc2ccc(S(=O)(=O)NC3=NCCCCC3)cc2)cc1	-3.2%	3.1%	3.2%	2.0	?	0.3%
O=C(CCl)N1c2ccccc2Sc2c1ccc1ccccc21	.	?	.	2.3	18.4µM*	.
COc1ccc(-c2cc(-c3ccccc3)nc(SCC(=O)Nc3nccs3)c2C#N)cc1	-39.0%	-4.9%	-3.3%	0.6	?	-0.3%
COc1ccc(-n2c(COc3cccc(C)c3)nnc2SCC(=O)O)cc1	35.8%	-0.6%	-2.6%	-10.4	10.4%	0.7%
Cc1ccc(-n2nnnc2SCC(=O)Nc2cccnc2Cl)cc1	?	?	12.6µM*	18.3	23.1%	-7.9%
Nc1ccc2c(c1)C(=O)C(=O)c1ccccc1-2	1.78µM*	3.66µM*	2.82µM*	11.7	?	?
SMILES	RORg inh	SW480 rerep	Gal4-VP16 FLuc	Giardia kill	MCF10A rereplic	Chronic BCR inh
COc1ccc(OC)c(NC(=O)CSc2nnc(-c3ccco3)n2-c2ccccc2)c1	8.7%	3.66µM*	14.1%	-2.1	1.3%	2.0%
CCc1ccc(/C=C/C(=O)c2ccc(S(=O)(=O)N(C)C)cc2)cc1	?	?	?	6.9	29.4%	1.5%
O=C(NN=Cc1c(O)ccc2ccccc12)c1ccncc1	.	24.3%	.	7.8	?	.
O=C(COC(=O)c1ccc2c(c1)OCO2)Nc1ccccc1Cl	.	-3.3%	.	10.3	2.4%	-12.4%
Cc1cccc(Nc2ccc([N+](=O)[O-])cn2)c1	?	1.8%	-6.3%	11.7	1.6%	6.5%
COc1cccc(CN(C)C(=O)CCNC(=O)c2ccco2)c1	.	-1.6%	.	3.8	-5.3%	-1.0%
Cc1cc(C(=O)NC2=NCCS2)cs1	11.2µM*	-0.6%	?	-7.4	-0.7%	0.3%
COCc1nnc(NC(=O)CCS(=O)(=O)c2ccccc2)s1	-1.5%	14.6µM*	-14.0%	12.9	?	?
Cc1ccc(C2=[N+]([O-])C3(CCCCC/C3=N\NC(N)=S)N(O)C2(C)C)o1 (centres undefined)	1.58µM*	.	2.24µM*	.	.	3.2%
O=C(COc1ccc(C(=S)N2CCCC2)cc1)Nc1ccccc1C(F)(F)F	-25.4%	-0.7%	-6.6%	20.5	?	-0.2%
Cc1nc(Nc2nc(CSc3nc4ccccc4[nH]3)cc(=O)[nH]2)nc2ccccc12	?	?	?	6.8	11.6µM*	?
CCN1C/C(=N\S(=O)(=O)/N=C2\CN(CC)C(=O)N2CC)N(CC)C1=O	10µM*	3.0%	-6.7%	6.0	2.0%	?
Cc1ccc(S(=O)(=O)N(C(=O)c2ccncc2)c2ccc(OC(=O)c3ccncc3)c3ccccc23)c(C)c1	?	?	?	11.2	?	?
CCn1c(SCC#N)nc2ccccc2c1=O	0.8%	?	-6.4%	-11.7	-2.7%	?
O=C(CCN1CCN(CCO)CC1)Nc1ccccc1	1.5%	-5.0%	4.8%	8.8	0.651µM*	-0.8%
C1CCN2CC3CC(CN4CCCC[C@@H]34)[C@H]2C1	.	?	.	-6.6	-1.0%	.

Screening results from PubChem.
